PAFAH1B2 inh: inhibitors of human PAFAH1B2. recombinant PAFAH1B2, FP-rhodamine activity probe, fluorescence polarization. inhibition, % at 3.39 µM. 340,000 compounds, 1.2% hits;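 active = inhibition above the mean of all tested compounds plus 3 SD, cut at about 24% in these data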;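 also: 0% = enzyme with DMSO and 100% = wells lacking PAFAH1B2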
ZTA counter: ZTA (EBV) inhibition in EBNA-1 counter-screen; ZTA-DNA binding, fluorescence polarization; AID 2234; inhibition, % at 11 µM; 320,000 compounds, 0.15% hits; P03206; in the data active = inhibition above about 33%
Target sequence (P03206 whole entry, looked up): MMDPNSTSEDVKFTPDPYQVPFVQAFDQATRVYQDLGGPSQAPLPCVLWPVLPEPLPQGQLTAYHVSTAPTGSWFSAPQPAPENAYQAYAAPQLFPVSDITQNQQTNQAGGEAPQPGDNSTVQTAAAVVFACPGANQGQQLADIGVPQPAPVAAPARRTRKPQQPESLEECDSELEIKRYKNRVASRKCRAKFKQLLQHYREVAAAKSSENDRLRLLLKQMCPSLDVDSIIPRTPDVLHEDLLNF
PAFAH2 FP inh: inhibitors of human PAFAH2. recombinant PAFAH2, FP-rhodamine activity probe, fluorescence polarization. inhibition, % at 3.39 µM. 340,000 compounds, 0.99% hits;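 active = inhibition above the mean over all tested compounds plus 3 SD, cut at about 30% in these data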;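 also: inhibitors block probe labeling of enzyme so polarization drops; 0% = enzyme with DMSO and 100% = wells lacking PAFAH2 protein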
EBNA-1 inh: blocks EBNA-1 binding to DNA; EBNA-1 DNA binding, fluorescence polarization; 300,000 compounds, 0.34% hits; inhibition, % at 14.8 µM; AID 1950; in the data active = inhibition above about 28%
rCAG binder: binds r(CAG) RNA repeats. r(CAG) RNA repeat, TO-PRO-1 dye displacement fluorescence. inhibition, % at 3 µM. 370,000 compounds, 1.3% hits. AID 651821;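 active = inhibition above the plate cutoff, the mean of all test compounds on that plate plus 3 SD, cut at about 35% in these data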;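 also: 0% = DMSO alone and 100% = 100 µM mitoxantrone as full dye displacement; higher means more dye released from RNA so lower well fluorescence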
PAFAH1B3 FP inh: blocks human PAF acetylhydrolase 1B catalytic subunit 3. Q15102. recombinant PAFAH1B3, FP-rhodamine probe, fluorescence polarization. inhibition, % at 3.39 µM. 340,000 compounds, 0.28% hits. AID 492972;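 active = inhibition above the screen-wide average of all tested compounds plus 3 SD, cut at about 25% in these data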;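 also: 0% = enzyme with DMSO only and 100% = wells lacking PAFAH1B3 protein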
Numbers without * were called inactive. The list is not random: actives were taken first. Their share in the collection is about 2.9%.

How did O=C(Nc1ccccc1N1CCOCC1)c1cccc(S(=O)(=O)Nc2ccccc2F)c1 do in these assays?
PAFAH1B2 inh: 7; ZTA counter: -13; PAFAH2 FP inh: 14; rCAG binder: 37*; PAFAH1B3 FP inh: 9

What do the screens show for `Nc1ccc(N2CCCCCC2)cc1`?
ZTA counter: 165*; EBNA-1 inh: 93*

How did COC(=O)c1ccc(Cn2ccc3ccc(-c4ccc5ccn(C(=O)c6ccccc6OC)c5c4)cc32)cc1 do in these assays?
rCAG binder: 13

Results for CCCCNC(=O)c1nc(-c2cc3ccccc3[nH]2)oc1-c1ccccc1 ?
rCAG binder: 5

How did OC(c1ccc(Cl)cc1)c1nnc(-c2ccccc2)o1 (stereo unspecified) do in these assays?
PAFAH1B2 inh: 24*; ZTA counter: 8; PAFAH2 FP inh: 3; EBNA-1 inh: -3; rCAG binder: -5; PAFAH1B3 FP inh: 0

What do the screens show for `CCN(CC)CC(=O)NCC1(c2ccccc2)CCCC1`?
PAFAH1B2 inh: 26*; ZTA counter: -8; PAFAH2 FP inh: 1; EBNA-1 inh: -3; rCAG binder: -6; PAFAH1B3 FP inh: 1

How did COCCNC(=O)c1cccc(S(=O)(=O)N2CC3(C)CC2CC(C)(C)C3)c1 (stereo unspecified) do in these assays?
PAFAH1B2 inh: 9; ZTA counter: -13; PAFAH2 FP inh: -1; EBNA-1 inh: -14; rCAG binder: -9; PAFAH1B3 FP inh: 7

What do the screens show for `CCOc1ccc(S(=O)(=O)Nc2ccc(C(=O)NNC(=O)c3ccncc3)cc2)cc1`?
PAFAH1B2 inh: 5; ZTA counter: 2; PAFAH2 FP inh: 3; EBNA-1 inh: 5; rCAG binder: 3; PAFAH1B3 FP inh: 11

Results for CN(Cc1ccc(F)cc1)C(=O)c1ccc(NS(=O)(=O)c2ccccc2)cc1 ?
PAFAH1B2 inh: 6; ZTA counter: -1; PAFAH2 FP inh: 4; EBNA-1 inh: 3; rCAG binder: 2; PAFAH1B3 FP inh: -5

Results for O=C(c1ccc(COc2ccc(Br)cc2)o1)N1N=C(C(F)F)CC1(O)C(F)F (stereo unspecified) ?
PAFAH1B2 inh: 29*; ZTA counter: -6; PAFAH2 FP inh: -2; EBNA-1 inh: 8; rCAG binder: 4; PAFAH1B3 FP inh: -2

Results for CC1(C(=O)NS(=O)(=O)c2cccc(C#N)c2)CCN1C(=O)C1(c2ccc(Cl)cc2)CCC1 (stereo unspecified) ?
rCAG binder: 30

Results for O=C(COC(=O)c1ccc([N+](=O)[O-])s1)NCCc1ccccc1 ?
PAFAH1B2 inh: 16; ZTA counter: 7; PAFAH2 FP inh: 34*; PAFAH1B3 FP inh: 32*

Results for O=C(N/N=C/c1ccc(O)c2ncccc12)c1cccc(Br)c1 ?
PAFAH1B2 inh: 17; ZTA counter: 15; PAFAH2 FP inh: 13; EBNA-1 inh: 7; rCAG binder: 15; PAFAH1B3 FP inh: 26*

Results for C#CCN(C1CC1)S(=O)(=O)c1ccccc1Br ?
rCAG binder: -1

Results for COc1ccc(/C=C2/C(=O)ON=C2c2ccccc2)cc1OC ?
PAFAH1B2 inh: 5; ZTA counter: -3; PAFAH2 FP inh: -1; EBNA-1 inh: -12; rCAG binder: 6; PAFAH1B3 FP inh: 9

Results for Cc1csc(N/N=C/c2ccc(O)c([N+](=O)[O-])c2)n1 ?
PAFAH1B2 inh: 12; ZTA counter: -1; PAFAH2 FP inh: 26; EBNA-1 inh: 1; rCAG binder: 28; PAFAH1B3 FP inh: 26*

Results for NNC(=O)c1ccc(COc2ccc(Br)cc2)o1 ?
PAFAH1B2 inh: 25*; ZTA counter: -2; PAFAH2 FP inh: 1; EBNA-1 inh: -14; rCAG binder: 2; PAFAH1B3 FP inh: -1

What do the screens show for `CCc1ccc(NC(=O)COC(=O)CC2CCCC2)cc1`?
PAFAH1B2 inh: 2; PAFAH2 FP inh: 76*; rCAG binder: -1; PAFAH1B3 FP inh: 6

How did CN(Cc1ccccc1F)C(=O)C1CCCN(c2ncccn2)C1 (stereo unspecified) do in these assays?
rCAG binder: -2

How did CC1=C(C(=O)N2CCCCCC2)CC(CC(=O)NCCc2ccccn2)C(=O)N1CCC1=CCCCC1 (stereo unspecified) do in these assays?
rCAG binder: -1

Results for O=[N+]([O-])c1ccc(Oc2ccc(S(=O)(=O)Nc3ccccc3)cc2)cc1 ?
PAFAH1B2 inh: 3; ZTA counter: 11; PAFAH2 FP inh: -4; EBNA-1 inh: 12; PAFAH1B3 FP inh: -1
